Reference: PMC7826789 (International Journal of Molecular Sciences, 2021)

Key:
Settings in all cases: Compound Concentration (nM):1000
YSK1 = test system: T1, YSK1
T1 construct: gene STK25

YSK4 = test system: T2, YSK4
T2 construct: gene MAP3K19

ZAK = test system: ZAK
ZAP70 = test system: ZAP70
p38-alpha = test system: T3, p38-alpha
T3 construct: gene MAPK14

p38-beta = test system: T4, p38-beta
T4 construct: gene MAPK11

p38-delta = test system: T5, p38-delta
T5 construct: gene MAPK13

p38-gamma = test system: T6, p38-gamma
T6 construct: gene MAPK12
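Further: KINOMEscan scanMAX binding as percent activity remaining versus control; lower means stronger binding.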

Structure (SMILES)	Percent Control (YSK1)	Percent Control (YSK4)	Percent Control (ZAK)	Percent Control (ZAP70)	Percent Control (p38-alpha)	Percent Control (p38-beta)	Percent Control (p38-delta)	Percent Control (p38-gamma)
COc1ccc2cc(-c3c(-c4ccncc4)nc(-c4ccc(S(C)(=O)=O)cc4C)n3C)ccc2c1 [SB-633825]	100%	66%	89%	84%	100%	79%	83%	100%
CCS(=O)(=O)c1ccc(OC)c(Nc2ncc(-c3cccc(F)c3)o2)c1 [GW621970X]	79%	90%	82%	86%	100%	100%	100%	100%
O=C1Nc2ccc(C(=O)c3ccco3)cc2C1=Cc1cc(Cl)c(O)c(Cl)c1 [GW406108X]	85%	20%	100%	100%	93%	100%	100%	44%
COc1ccc2[nH]c3c4[nH]c5ccc(OC)cc5c4c4c(c3c2c1)C(=O)NC4=O [GW296115X]	89%	0%	100%	76%	87%	100%	86%	70%
CCc1ccc(Oc2nccc(-c3c(-c4ccc(F)cc4)ncn3C3CCNCC3)n2)cc1 [SB-242719]	100%	94%	84%	98%	0.1%	3%	100%	100%
NS(=O)(=O)c1ccc(N/N=C2\C(=O)Nc3ccc(-c4cnco4)cc32)cc1 [GW276655]	59%	1.9%	80%	88%	100%	100%	99%	66%
Cl.O=C(O[C@H]1CN[C@H](C#Cc2cc3ncnc(Nc4ccc5c(cnn5Cc5ccccc5)c4)c3s2)C1)N1CCOCC1 [GSK200398A]	79%	83%	82%	89%	100%	100%	100%	100%
CC1=C(C(=O)Nc2ccc3[nH]ncc3c2)C(c2ccc3ccccc3c2)CC(=O)N1 (stereo not drawn) [GSK270822A]	68%	75%	92%	99%	100%	100%	94%	100%
CN(C)c1cc2c(Nc3ccc4c(cnn4Cc4ccccc4)c3)ncnc2cn1 [GW282974X]	83%	90%	90%	83%	100%	100%	99%	100%
Cc1cc(O)cc(C)c1/C=C/c1cncc(C(N)=O)c1 [GW435821X]	95%	84%	87%	96%	100%	100%	100%	100%
C/C(Nc1ccc(S(N)(=O)=O)cc1)=C1/C(=O)Nc2ccccc21 [GW335962X]	55%	14%	100%	94%	100%	100%	100%	73%
COC(=O)Nc1nc2ccc(Oc3ccc(NC(=O)Nc4cc(C(F)(F)F)ccc4F)cc3)cc2s1.Cl [GW693917A]	100%	12%	6.8%	82%	18%	10%	96%	46%
NS(=O)(=O)c1ccc(N/N=C2\C(=O)Nc3ccc(C(=O)NCc4ccncc4)cc32)cc1 [GW300657X]	76%	2.4%	100%	85%	100%	100%	100%	42%
NS(=O)(=O)c1ccc(N/N=C2\C(=O)Nc3ccc(Cl)cc32)cc1 [GW280670X]	80%	31%	100%	100%	100%	100%	100%	100%
Cl.O=S1CCN(Cc2ccc(-c3ccc4ncnc(Nc5ccc(OCc6ccccc6)c(F)c5)c4c3)o2)CC1 [GW576924A]	81%	100%	100%	100%	100%	100%	100%	99%
NS(=O)(=O)c1ccc(N/N=C2\C(=O)Nc3ccc(C(=O)NCCc4c[nH]cn4)cc32)cc1 [GW300660X]	84%	3.7%	96%	79%	100%	100%	100%	84%
CC1=C(C(=O)Nc2ccc3[nH]ncc3c2)C(c2ccc(Cl)c(Cl)c2)CC(=O)N1 (stereo not drawn) [GSK299115A]	67%	64%	100%	100%	100%	100%	100%	100%
CCS(=O)(=O)c1ccc(OC)c(Nc2ncc(-c3cccc(OC)c3)o2)c1 [GW580509X]	81%	96%	100%	100%	100%	100%	100%	100%
Cl.c1ccc(Cc2nc3ccc(Nc4ncnc5ccccc45)cc3[nH]2)cc1 [GR269666A]	87%	100%	100%	90%	100%	100%	100%	100%
COc1cccc(-c2c[nH]c3c(N/N=C/c4ccncc4)ncnc23)c1 [GW814408X]	65%	0.7%	17%	89%	100%	100%	100%	100%
COc1cc(C)c(N(C)C(=O)CN(C)C)cc1Nc1nc(Nc2cccc(F)c2C(N)=O)c2cc[nH]c2n1 [GSK2219385]	100%	51%	90%	81%	97%	100%	100%	56%
